According to publication PMC5540273 (PLoS ONE, 2017):

Assays:
Conditions in all cases: concentration: 1 μM, replicates: in singlicate; n = 1
[1] = system: TSSK3
[2] = system: TTK
[3] = system: TXK
[4] = system: TYK2(JH1domain-catalytic)
[5] = system: TYK2(JH2domain-pseudokinase)
[6] = system: TYRO3
[7] = system: ULK1
[8] = system: ULK2
[9] = system: ULK3
[10] = system: T1, VEGFR2
T1 construct: gene KDR

[11] = system: T2, VPS34
T2 construct: gene PIK3C3

[12] = system: VRK2
[13] = system: WEE1
[14] = system: WEE2
[15] = system: WNK1
[16] = system: WNK2
[17] = system: WNK3
[18] = system: WNK4
[19] = system: T3, YANK1
T3 construct: gene STK32A

[20] = system: T4, YANK2
T4 construct: gene STK32B
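Note: KINOMEscan kinase panel screen.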

O=C(NCCCN1CCOCC1)c1cccc(Nc2nccc(Nc3ccc(Oc4ccccc4)cc3)n2)c1 [GW663929]
%Inh [1]: 10%
%Inh [2]: 21%
%Inh [3]: 0%
%Inh [4]: 30%
%Inh [5]: 44%
%Inh [6]: 5%
%Inh [7]: 1%
%Inh [8]: 2%
%Inh [9]: 11%
%Inh [10]: 13%
%Inh [11]: 0%
%Inh [12]: 17%
%Inh [13]: 31%
%Inh [14]: 0%
%Inh [15]: 11%
%Inh [16]: 14%
%Inh [17]: 33%
%Inh [18]: 0%
%Inh [19]: 0%
%Inh [20]: 0%

CSc1ccc(-c2cc3ncnc(SCC(=O)O)c3s2)cc1
%Inh [1]: 0%
%Inh [2]: 0%
%Inh [3]: 0%
%Inh [4]: 0%
%Inh [5]: 0%
%Inh [6]: 0%
%Inh [7]: 0%
%Inh [8]: 8%
%Inh [9]: 0%
%Inh [10]: 0%
%Inh [11]: 31%
%Inh [12]: 0%
%Inh [13]: 0%
%Inh [14]: 15%
%Inh [15]: 0%
%Inh [16]: 0%
%Inh [17]: 0%
%Inh [18]: 0%
%Inh [19]: 0%
%Inh [20]: 0%

Cl.Nc1ncnc2occ(-c3ccc(NC(=O)Nc4cc(C(F)(F)F)ccc4F)cc3)c12 [SB-707548]
%Inh [1]: 11%
%Inh [2]: 35%
%Inh [3]: 0%
%Inh [4]: 0%
%Inh [5]: 12%
%Inh [6]: 0%
%Inh [7]: 0%
%Inh [8]: 0%
%Inh [9]: 19%
%Inh [10]: 99.8%
%Inh [11]: 5%
%Inh [12]: 0%
%Inh [13]: 10%
%Inh [14]: 6%
%Inh [15]: 4%
%Inh [16]: 11%
%Inh [17]: 28%
%Inh [18]: 13%
%Inh [19]: 0%
%Inh [20]: 17%

Cn1cc(-c2ccc3c(c2)CCN3C(=O)Cc2ccccc2Cl)c2c(N)ncnc21 [GSK2608885]
%Inh [1]: 7%
%Inh [2]: 17%
%Inh [3]: 85%
%Inh [4]: 33%
%Inh [5]: 0%
%Inh [6]: 100%
%Inh [7]: 6%
%Inh [8]: 0%
%Inh [9]: 6%
%Inh [10]: 82%
%Inh [11]: 0%
%Inh [12]: 0%
%Inh [13]: 0%
%Inh [14]: 0%
%Inh [15]: 0%
%Inh [16]: 17%
%Inh [17]: 6%
%Inh [18]: 25%
%Inh [19]: 32%
%Inh [20]: 84%

CCn1cnc2c(N)ncnc21 [GW345098]
%Inh [1]: 6%
%Inh [2]: 0%
%Inh [3]: 8%
%Inh [4]: 23%
%Inh [5]: 0%
%Inh [6]: 32%
%Inh [7]: 0%
%Inh [8]: 21%
%Inh [9]: 0%
%Inh [10]: 0%
%Inh [11]: 1%
%Inh [12]: 0%
%Inh [13]: 2%
%Inh [14]: 14%
%Inh [15]: 0%
%Inh [16]: 0%
%Inh [17]: 0%
%Inh [18]: 0%
%Inh [19]: 0%
%Inh [20]: 0%

Fc1ccc(-c2ncn(CCCN3CCOCC3)c2-c2cccnc2)cc1 [SB-211743]
%Inh [1]: 0%
%Inh [2]: 15%
%Inh [3]: 0%
%Inh [4]: 0%
%Inh [5]: 7%
%Inh [6]: 0%
%Inh [7]: 4%
%Inh [8]: 2%
%Inh [9]: 18%
%Inh [10]: 0%
%Inh [11]: 0%
%Inh [12]: 20%
%Inh [13]: 0%
%Inh [14]: 0%
%Inh [15]: 8%
%Inh [16]: 0%
%Inh [17]: 0%
%Inh [18]: 0%
%Inh [19]: 0%
%Inh [20]: 0%

CN1c2ccc(CNc3ccc(F)cc3)cc2-c2c(cnn2C)S1(=O)=O
%Inh [1]: 0%
%Inh [2]: 0%
%Inh [3]: 0%
%Inh [4]: 0%
%Inh [5]: 0%
%Inh [6]: 0%
%Inh [7]: 0%
%Inh [8]: 0%
%Inh [9]: 0%
%Inh [10]: 0%
%Inh [11]: 0%
%Inh [12]: 0%
%Inh [13]: 2%
%Inh [14]: 0%
%Inh [15]: 0%
%Inh [16]: 0%
%Inh [17]: 1%
%Inh [18]: 0%
%Inh [19]: 0%
%Inh [20]: 0%

N#Cc1c(N2CCOCC2)sc(-c2ccn[nH]2)c1-c1ccc(Cl)cc1
%Inh [1]: 0%
%Inh [2]: 19%
%Inh [3]: 0%
%Inh [4]: 14%
%Inh [5]: 20%
%Inh [6]: 0%
%Inh [7]: 8%
%Inh [8]: 15%
%Inh [9]: 20%
%Inh [10]: 11%
%Inh [11]: 86%
%Inh [12]: 35%
%Inh [13]: 0%
%Inh [14]: 0%
%Inh [15]: 0%
%Inh [16]: 4%
%Inh [17]: 14%
%Inh [18]: 34%
%Inh [19]: 0%
%Inh [20]: 0%

Cc1c(Cn2c(C)nn3c(=O)cc(N4CCOC(C)C4)nc23)cccc1C(F)(F)F (centres unmarked) [GSK2344444]
%Inh [1]: 0%
%Inh [2]: 6%
%Inh [3]: 0%
%Inh [4]: 13%
%Inh [5]: 0%
%Inh [6]: 0%
%Inh [7]: 34%
%Inh [8]: 0%
%Inh [9]: 15%
%Inh [10]: 0%
%Inh [11]: 48%
%Inh [12]: 0%
%Inh [13]: 10%
%Inh [14]: 0%
%Inh [15]: 4%
%Inh [16]: 0%
%Inh [17]: 2%
%Inh [18]: 0%
%Inh [19]: 0%
%Inh [20]: 0%

Cc1cccc(-c2nc(Nc3ccc4ncsc4c3)c3ccccc3n2)n1 [GW867588]
%Inh [1]: 0%
%Inh [2]: 55%
%Inh [3]: 0%
%Inh [4]: 0%
%Inh [5]: 55%
%Inh [6]: 0%
%Inh [7]: 4%
%Inh [8]: 0%
%Inh [9]: 2%
%Inh [10]: 6%
%Inh [11]: 0%
%Inh [12]: 0%
%Inh [13]: 8%
%Inh [14]: 6%
%Inh [15]: 0%
%Inh [16]: 6%
%Inh [17]: 31%
%Inh [18]: 0%
%Inh [19]: 0%
%Inh [20]: 0%
